In PubChem BioAssay (NCI):
About 83,000 compounds went through this panel and 20% of them were active in at least one assay; those are over-represented in the sample as a whole.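 Testing used 96-well plates and a 48-hour single-concentration exposure. Example: -40 means 40% of the starting cells died.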 Values without a mark were called inactive. Activity calls are given as the source filed them. How the source made its calls: active means growth percent below 10; inactive means the rest.

How the values were obtained:
Assay in all cases: NCI-60 one-dose screen, 48 h (100 = growth as untreated, 0 = no growth, -100 = all killed)
Conditions in all cases: 10 µM unless noted
NCI-H23 lung = test system: NCI-H23 lung
NCI-H226 lung = test system: NCI-H226 lung
NCI-H322M lung = test system: NCI-H322M lung
HOP-62 NSCLC = test system: HOP-62 NSCLC
NCI-H460 lung = test system: NCI-H460 lung
HOP-92 NSCLC = test system: HOP-92 NSCLC
NCI-H522 lung = test system: NCI-H522 lung
A549/ATCC NSCLC = test system: A549/ATCC NSCLC
786-0 renal = test system: 786-0 renal
COLO 205 colon = test system: COLO 205 colon
DU-145 prostate = test system: DU-145 prostate
K-562 leukemia = test system: K-562 leukemia
MALME-3M melanoma = test system: MALME-3M melanoma
MDA-MB-231 breast = test system: MDA-MB-231 breast
RXF 393 renal = test system: RXF 393 renal
SF-268 CNS = test system: SF-268 CNS
SF-295 CNS = test system: SF-295 CNS
SF-539 CNS = test system: SF-539 CNS
UACC-257 melanoma = test system: UACC-257 melanoma
M14 melanoma = test system: M14 melanoma

SMILES	growth (NCI-H23 lung)	growth (NCI-H226 lung)	growth (NCI-H322M lung)	growth (HOP-62 NSCLC)	growth (NCI-H460 lung)	growth (HOP-92 NSCLC)	growth (NCI-H522 lung)	growth (A549/ATCC NSCLC)	growth (786-0 renal)	growth (COLO 205 colon)	growth (DU-145 prostate)	growth (K-562 leukemia)	growth (MALME-3M melanoma)	growth (MDA-MB-231 breast)	growth (RXF 393 renal)	growth (SF-268 CNS)	growth (SF-295 CNS)	growth (SF-539 CNS)	growth (UACC-257 melanoma)	growth (M14 melanoma)
CCN(C(=O)N1CCN(c2cc3c(cc2F)c(=O)c(C(=O)O)cn3C2CC2)CC1)c1nc(-c2ccc(Cl)cc2)cs1	3.93% (active)	11.9%	11%	14.2%	8.51% (active)	-19.2% (active)	1.67% (active)	12.9%	12.7%	0.749% (active)	23.5%	12.7%	6.66% (active)	-21.5% (active)	18.2%	21.8%	-0.18% (active)	11.8%	12.9%	23%
C=CCc1c(O)c(C(=O)/C=C/c2ccc(Cl)cc2)c(OC)c2ccoc12	57.1%	28.7%	75.8%	85.4%	49.8%	48.6%	35.7%	47.3%	78%	73.7%	78.5%	47.2%	34.6%	49.4%	21.9%	53.8%	33.1%	50.7%	39.4%	58.3%
c1cc2[nH]ncc2cc1-c1nc2ccc3[nH]ncc3c2c2c1CCCC2	12.9%	29.4%	23.7%	22.7%	13.6%	16.9%	-28.2% (active)	5.84% (active)	19.7%	3.57% (active)	23.3%	15.3%	12.1%	31.1%	-15.8% (active)	25.1%	19.4%	-7.82% (active)	20.2%	2.16% (active)
Cn1cc(-c2csc(-c3c[nH]c4ccc(Br)cc34)n2)c2cnccc21	-64.2% (active)	-55.7% (active)	-44.5% (active)	-66.7% (active)	-82.4% (active)	-86.2% (active)	-66.8% (active)	-77.5% (active)	-90.5% (active)	-72.9% (active)	-91.7% (active)	-53.8% (active)	-88.7% (active)	-81.4% (active)	-94.9% (active)	-75.5% (active)	-86.6% (active)	-96.4% (active)	-50.2% (active)	-81.7% (active)
COc1ccc(-c2cc(-c3ccc(Cl)cc3)c(C#N)c(=O)n2CCCCC(=O)Nc2ccccc2N)cc1	63.4%	55.3%	63.8%	64.1%	37.6%	-3.51% (active)	48.6%	43.8%	68.8%	20.2%	59.9%	24.8%	59.3%	39.3%	14.2%	65.5%	-14.5% (active)	73.9%	44.7%	-7.3% (active)
COc1ccc(C(=O)Nc2ncc(Cc3cccc(Cl)c3)s2)cc1OC	46.8%	42.2%	39.6%	4.67% (active)	13.7%	54.6%	-11% (active)	34%	26.9%	1.48% (active)	30.5%	11.6%	47.6%	39.1%	-7.25% (active)	50.8%	6.3% (active)	-12.3% (active)	23.1%	8.45% (active)
c1cnc2[nH]cc(-c3csc(-c4cn(CCCN5CCOCC5)c5ccccc45)n3)c2c1	68.1%	61.5%	80.2%	48.7%	45.4%	12%	56.9%	54.4%	28.4%	31.2%	82%	1.22% (active)	61.1%	27.1%	24.9%	52.3%	16.7%	52.9%	85%	14.5%
Cc1ccc(Cc2cnc(NC(=O)c3cc(Br)cs3)s2)cc1	73.1%	73.1%	79.7%	50.8%	46.7%	59.1%	34.3%	51%	67.8%	80%	84.9%	15%	56.5%	70.9%	71.4%	71.7%	43.8%	66.4%	79.5%	30.4%
